Only some compounds are listed: those with a hit (about 2.7% of all), similar ones and a draw of the others.
Mcl1-Noxa inh = Mcl-1/Noxa binding inhibitors, primary screen, biochemical, TR-FRET, 1536-well. Induced myeloid leukemia cell differentiation protein Mcl-1 (Homo sapiens), Q07820. TR-FRET Mcl-1/Noxa peptide binding, 2 h. 220,000 compounds, 1.5% hits. inhibition, % at 21.7 µM;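 active = compounds that cut the protein-peptide binding signal by more than 50% relative to plate controls in a single-dose test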;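 also: His-tagged Mcl-1 with rhodamine Noxa BH3 peptide and terbium anti-His antibody; 0% = Mcl-1 plus Noxa peptide wells and 100% = peptide-only wells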
Mcl1 Bid PPI = Mcl-1/Bid binding inhibitors, primary screen, biochemical, TR-FRET, 1536-well. inhibition, % at 21.7 µM. 220,000 compounds, 0.97% hits. AID 1021, 2008. TR-FRET Mcl-1/Bid-Dy647 peptide binding. Induced myeloid leukemia cell differentiation protein Mcl-1 (Homo sapiens), Q07820;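 active = compounds that cut the binding signal by more than half at the single screening dose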;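 also: His-tagged Mcl-1 with europium anti-His antibody binding Bid BH3 peptide; 0% = Mcl-1 plus peptide wells and 100% = peptide-only wells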
Mcl-1 Bim block = inhibitors of Bim peptide binding to Mcl-1, primary screen, biochemical, bead-based flow cytometry, multiplex; Induced myeloid leukemia cell differentiation protein Mcl-1 (Homo sapiens), Q07820; Bim peptide-Mcl-1 binding; inhibition, % at 10 µM; 190,000 compounds, 0.1% hits; AID 1009, 2008; in the data active = inhibition above about 40%;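 also: 0% = no compound tracer wells and 100% = peptide blocker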
eIF4E-4G inh = eIF4E–eIF4G protein interaction inhibitors, primary screen, biochemical, uHTS, TR-FRET, eIF4GI fragment | Eukaryotic translation initiation factor 4E (Mus musculus) + Eukaryotic translation … | 220,000 compounds, 0.37% hits | inhibition, % at 21.7 µM | TR-FRET eIF4E-eIF4GI(517-606) binding, 2 h;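 active = inhibition above about 30%, limit read from the data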;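 also: 0% = full FRET control wells and 100% = background wells lacking eIF4GI fragment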
Pf gametocyte = late stage P. falciparum gametocyte viability inhibitors, primary screen, ATP luminescence, HTS. inhibition, % at 10.9 µM. P. falciparum stage V gametocytes, 24 h. 150,000 compounds, 0.065% hits;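 active = inhibition above the mean plus 3 SD of compounds within the control limits, set per campaign, cut at about 38% in these data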;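 also: 0% = DMSO wells and 100% = medium only without gametocytes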
14-3-3 Bad inh = inhibitors of 14-3-3 zeta/Bad binding, primary screen, biochemical, TR-FRET, bovine 14-3-3 zeta; inhibition, % at 21.7 µM; 220,000 compounds, 0.71% hits; TR-FRET 14-3-3zeta/Dy647-pBad peptide displacement, 1 h;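 active = inhibition above about 70%, limit read from the data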;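 also: 0% = full 14-3-3 plus peptide FRET controls and 100% = background without 14-3-3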
Numbers without * were called inactive; · = not tested or not shown; ! = not active in a repeat; [ ] = dose if it differs, or a comment.

SMILES | Mcl1-Noxa inh | Mcl1 Bid PPI | Mcl-1 Bim block | eIF4E-4G inh | Pf gametocyte | 14-3-3 Bad inh
COc1cccc(CN2CCCCC2c2cccnc2)c1 (stereo not drawn) | 29 | 38 | -1 | 13 | -8 | 81*
C[N+]1(C)[C@@H]2CC[C@H]1CC(OC(=O)C(CO)c1ccccc1)C2 (stereo partly drawn) | 13 | -14 | -4 | -1 | · | -3
CC/C(=N\Nc1ccccc1)c1c(O)n(-c2ccc(OC)cc2)c(=O)[nH]c1=O | 0 | -18 | · | 10 | -7 | -4
C[N+]1(C)C2CCC1CC(OC(=O)C(CO)c1ccccc1)C2 (stereo not drawn) | 21 | -14 | 0 | 3 | -14 | 91*
CCOc1ccc(N2C(=O)NC(=O)/C(=C\c3ccccc3[N+](=O)[O-])C2=O)cc1 | 48 | -52 | · | 5 | 3 | 7
Cc1c(N=Cc2c(O)n(Cc3ccco3)c(=O)[nH]c2=O)c(=O)n(-c2ccccc2)n1C | 25 | -61 | -3 | 7 | · | -1
O=C1NC(=O)N(c2ccccc2)C(=O)/C1=C\C=C\c1ccccc1 | 70* | -1 | · | 7 | 13 | -4
Cc1ccc(C)c(NC(=S)NCCc2cnc[nH]2)c1 | -4 | -118 | · | -1 | 13 | -3
C/C(=N\N(C)c1ccccc1)c1c(O)[nH]c(=O)[nH]c1=O | -3 | -11 | · | -4 | -3 | 1
CCCN(CC#CCOc1ccc(OC)cc1)CCC | 19 | 21 | 0 | 6 | 4 | 94*
OC1/C(=C/c2ccccc2F)N2CCC1CC2 (stereo not drawn) | 14 | -40 | 0 | 0 | 10 | -4
Cc1ccc2c(c1Cl)NC(C(=O)O)C1CC(Sc3ccccc3[N+](=O)[O-])C(Cl)C21 (stereo not drawn) | 97* | -37 | · | 21 | · | 41
O=C(N/N=C/c1c(O)n(Cc2ccco2)c(=O)[nH]c1=O)c1ccccc1O | 30 | -109 | · | -1 | 16 | 3
CCC(=NCc1cccnc1)c1c(O)n(-c2ccccc2)c(=O)[nH]c1=O | 8 | 6 | · | 32* | 1 | 6
O=C1NC(=O)N(c2ccccc2)C(=O)/C1=C\c1ccc([N+](=O)[O-])s1 | 69* | -25 | · | 3 | -8 | 10
COc1cccc(C2(O)CCN(CC(=O)Nc3nc(C)cs3)CC2)c1 | 12 | -17 | 0 | 2 | -50 | -11
Cc1ccccc1CN1CCN(C(=O)Cc2ccccc2)CC1 | 29 | 34 | 7 | 4 | 23 | 64
CCN(CC)C(=O)c1ccc2c(c1)C1C(Cl)C(Sc3ccccc3[N+](=O)[O-])CC1C(C(=O)O)N2 (stereo not drawn) | 63* | -1 | · | 7 | · | 40
COC(=O)c1ccc(CN2CCN(Cc3ccccc3)CC2)cc1 | 10 | 2 | 5 | 12 | 1 | 76*
COc1ccccc1N1CCN(Cc2ccc(F)cc2)CC1 | 0 | -11 | 0 | 1 | -20 | -6
COc1ccc(OC)c(N2C(=O)NC(=O)/C(=C\c3ccc([N+](=O)[O-])s3)C2=O)c1 | 49 | -34 | 0 | 9 | 16 | 6
O=c1c2ccccc2nc(-c2ccccc2)n1-c1ccc(O)cc1 | 14 | -39 | 0 | -1 | 9 | -8
O=[N+]([O-])c1cccc(C2N3CCCN23)c1 (stereo not drawn) | -2 | 2 | 1 | -1 | 18 | 2
CCCCCc1nc2c(c(=O)c3ccccc3n2C)c(=O)n1C1CCCCCC1 | 25 | 54* | -4 | 15 | 11 | 24
CN1CCC(N(C)c2nc(-c3ccc([N+](=O)[O-])cc3)nc3ccccc23)CC1 | 94* | -2 | 0 | -2 | 15 | 2
SMILES | Mcl1-Noxa inh | Mcl1 Bid PPI | Mcl-1 Bim block | eIF4E-4G inh | Pf gametocyte | 14-3-3 Bad inh
CCC1(C)CN(S(=O)(=O)OCC(Cl)(Cl)Cl)C(=O)N1 (stereo not drawn) | · | · | · | · | -50 | ·
CN1C(=O)NC(=O)/C(=C/c2ccc([N+](=O)[O-])o2)C1=O | 24 | -66 | · | 10 | -4 | 25
CCN(CC)CCNCC(=O)Nc1ccc(Cl)cc1C(=O)c1ccccc1 | 26 | 15 | 3 | 8 | · | 86*
CCC(=NCc1cccnc1)c1c(O)n(-c2ccc(C)cc2)c(=O)[nH]c1=O | 7 | -19 | · | -2 | -77 | -3
Brc1ccccc1 | -15 | 83* | · | -10 | · | 0
CC1=CC(=O)NP(=O)(Oc2ccc3ccccc3c2)N1 (stereo not drawn) | 6 | -47 | 9 | 81* | · | 60
CCOC(=O)c1c(/N=C/C2C(=O)NC(=S)NC2=O)sc(C)c1C | 34 | 67* | -1 | 12 | · | 42
CCC(C)(C)n1nnnc1CN1CCC(n2c(C)nc3cc(C(F)(F)F)ccc32)CC1 | 0 | 1 | · | 1 | · | 10
O=C1NC(=O)N(CC2CCCO2)C(=O)/C1=C/c1cccs1 (stereo not drawn) | 13 | -44 | · | 0 | 8 | -2
Fc1ccccc1N1CCN(Cc2ccc3c(c2)OCO3)CC1 | 33 | 48 | -3 | -9 | 27 | 77*
Cc1ccc(-c2nn(Cc3ccccc3)cc2C(=O)O)cc1 | 8 | -15 | · | 96* | -5 | -6
Cc1c(C(=O)C(=O)N2CCC3(CC2)OCCO3)c2ccccc2n1C | 5 | -10 | 1 | 0 | 1 | -11
c1ccc(CCN2CCC(N3CCN(c4ccccc4)CC3)CC2)cc1 | 11 | -16 | -2 | 8 | · | 15
CNS(=O)(=O)c1ccc(N=Cc2c(O)n(-c3ccccc3)c(=O)[nH]c2=O)cc1 | 17 | -1 | -2 | 0 | 9 | 8
CN(CCCCC(=O)/C=N/O)Cc1ccccc1 (tested in a mixture with another compound) | -1 | -9 | 8 | 3 | 18 | 6
N/C(=N\N=C/c1ccc(-c2ccc(O)c(C(=O)O)c2)o1)N[N+](=O)[O-] | 87* | 24 | -1 | 33*[fluorescence artefact?] | · | 95*[fluorescence artefact?]
COC(=O)C1=C(c2ccccc2OCc2ccccc2)C[C@@H]2CC[C@H]1N2C(=O)NCc1ccc(Br)cc1 | · | · | · | · | 10 | ·
Cc1ccc2c(c1)C1CN(C)CCC1N2C(=O)/C=C/c1ccc2c(c1)OCO2 (stereo not drawn) | 22 | -28 | 0 | -4 | -24 | -12
CCCCN1C(=O)/C(=C/C=C/c2ccco2)C(=O)NC1=S | 96* | 76* | -1 | 17 | 4 | 58
O=C(COc1ccccc1)N1CCN(Cc2c[nH]c3ccccc23)CC1 | 34 | 68* | 1 | -7 | · | 81*
CCN1CCN(Cc2ccc(C)cc2C)CC1 | 20 | 42 | 0 | -5 | -20 | 77*
